Each structure is given as a SMILES string. Inconclusive results are not listed. The source made the active and inactive calls. How the source made its calls: active means hit-call score of the fitted dose curve at least 0.9, where 1 is the maximum; inconclusive means response in the unintended direction; inactive means score below 0.9.

Chain of human Peroxisome Proliferator-activated Receptor alpha (PPARa), PPARA (gene 5465) (Q07869 whole entry, looked up): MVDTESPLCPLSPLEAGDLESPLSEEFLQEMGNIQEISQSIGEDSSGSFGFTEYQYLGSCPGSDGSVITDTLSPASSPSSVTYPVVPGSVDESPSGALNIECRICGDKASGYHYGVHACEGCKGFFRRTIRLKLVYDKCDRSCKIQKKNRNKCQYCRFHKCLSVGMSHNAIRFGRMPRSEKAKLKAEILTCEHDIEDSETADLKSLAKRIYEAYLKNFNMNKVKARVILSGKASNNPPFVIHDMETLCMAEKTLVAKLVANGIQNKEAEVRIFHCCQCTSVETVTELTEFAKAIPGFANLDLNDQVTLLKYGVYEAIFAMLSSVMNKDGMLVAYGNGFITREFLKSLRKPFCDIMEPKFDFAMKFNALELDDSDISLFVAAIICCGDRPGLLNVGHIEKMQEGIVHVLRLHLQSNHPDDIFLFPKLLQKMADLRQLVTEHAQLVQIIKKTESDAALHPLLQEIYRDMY

For the experiment, the target named is human Peroxisome Proliferator-activated Receptor alpha (PPARa), PPARA (gene 5465) (UniProt Q07869). Kind of experiment: ERF_US_NR_hPPARA: Eurofins (ERF) Nuclear Receptor (NR) Cell Based Protein-Protein Interaction LeadHunter Assay for human Peroxisome Proliferator-activated Receptor alpha (PPARa) Agonism. The protocol:
ERF_US_NR_hPPARA is a cell-based, single-readout assay that uses extracted gene-proteins […]. Measurements were taken 5 hours after chemical dosing in a 384-well plate. See PPARalpha Human NHR Cell Based Agonist Protein-Protein Interaction Assay, DiscoverX.ERF_US_NR_hPPARA is an assay component calculated from theERF_US_NR_hPPARA assay. It is designed to measure radioligand binding using a type of binding reporter as detected by scintillation counting with radiometry technology.Data from the assay component ERF_US_NR_hPPARA was analyzed at the assay endpoint, ERF_US_NR_hPPARA, in the positive analysis fitting direction relative to DMSO as the negative control and baseline of activity. Using a type of binding reporter, gain-of-signal activity can be used to understand changes in binding as they relate to gene PPARA. To generalize the intended target to other relatable targets, this assay endpoint is annotated to the nuclear receptor intended target family, where the subfamily is non-steroidal.
Cells were seeded in a total volume of 20 uL into white walled, 384-well microplates and incubated at 37C overnight prior to testing.Briefly, intermediate dilution of sample stocks was performed to generate 5X sample in assay buffer. 5 uL of 5X sample was added to cells and incubated at 37C for 300 minutes. Final assay vehicle concentration was 1%. The results are expressed as a percent efficacy of the control ligand.
Consider `O=S(=O)(O)C(F)(F)C(F)(F)C(F)(F)C(F)(F)C(F)(F)C(F)(F)C(F)(F)C(F)(F)F`, for which the compound was called inactive. Turning to `CN(CCOc1ccc(CC2SC(=O)NC2=O)cc1)c1ccccn1` (centres undefined), the result was inactive. Regarding `O=S(=O)(O)C(F)(F)C(F)(F)C(F)(F)C(F)(F)C(F)(F)C(F)(F)F`, the outcome was inactive. As for `O=C(O)C(F)(F)C(F)(F)C(F)(F)C(F)(F)C(F)(F)C(F)(F)C(F)(F)C(F)(F)Cl`, the compound was called inactive. With `O=C(O)C(F)(F)C(F)(F)C(F)(F)C(F)(F)C(F)(F)C(F)(F)C(F)(F)F`, the result was inactive. `CC(C)(Oc1ccc(C(=O)c2ccc(Cl)cc2)cc1)C(=O)O`: the AC50 was 50 µM (active). Consider `O=C(CC(=O)C(F)(F)C(F)(F)C(F)(F)F)c1cccs1`, for which the AC50 is 12.6 µM (active). For `O=C(O)C(F)(F)OC(F)(F)C(F)(F)OC(F)(F)F`, the result was inactive. In the case of `O=C(O)C(F)(F)C(F)(F)C(F)(F)C(F)(F)C(F)(F)C(F)(F)C(F)F`, the call was inactive.

Usually AC50 stands for the concentration at which the activity in the assay is half-maximal.

The record behind these values is PubChem BioAssay AID2284384 (EPA ToxCast).
